Data published in PubChem BioAssay AID651640 (Broad Institute, 2012).
“And” between values parts separate entries of the source, which are not always exact repeats. Equal entries are not always repeated. Screen size: about 350,000 compounds; about 6,000 (1.7%) were called active. Inconclusive results (about 5%) are left out. Rule as the data show it: active = CPE inhibition above about 20% (passing the limit was not always enough); inconclusive = no clear call, values can overlap the other calls; tested in BHK-21 cells. The full list was thinned out, with actives kept by preference. Where a structure was tested more than once in an assay, its records may differ in their call.

Assay: inhibitors of DENV2 cytopathic effect, primary screen, cell-based, plate reader, single concentration (AID 651640);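 also: 0% = median of neutral control wells and 100% = median of positive control wells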
Conditions: DENV2-infected cells, cytopathic effect rescue, at 9.99 µM, stronger effect = higher value
In the case of CN1C(=O)c2cc(NC(=O)c3cccs3)ccc2OC[C@H]2O[C@@H](CC(=O)NCC3CC3)CC[C@@H]21, the CPE inhibition is reported as -3.31% (inactive). For O=C(c1ccncc1)N1CC[C@@H]2[C@H]1c1cc(Br)ccc1N[C@@H]2CO, the CPE inhibition was -10.3% (inactive). In the case of C[C@@H]1CN([C@H](C)CO)C(=O)c2cc(N(C)C)ccc2O[C@@H]1CN(C)S(=O)(=O)c1cn(C)cn1, the CPE inhibition is reported as 70.9% (active). For COc1ccc2c3c(n(C)c2c1)[C@@H](CO)N(C(C)=O)CC31CCN(C(=O)C2CC2)CC1, the CPE inhibition was -6.89% (inactive). In the case of CCOC(=O)[C@H]1[C@H]2COc3ccc(C)cc3[C@@H]2N2C(=O)CN(Cc3ccc(F)cc3)C(=O)[C@@]12C, the CPE inhibition is reported as -7.57% (inactive). With O=C(NCc1ccccc1)[C@H]1CCCN1C(=O)[C@@H]1CCCN1C(=O)c1ccc(Cl)cc1Cl the CPE inhibition was 40.8% (active). With COc1cc([C@H](Cc2ccccc2)NC(C)=O)oc(=O)c1 the CPE inhibition was 23.5% (active). In the case of CC(=O)N1C[C@@H]2[C@H](c3ccccc31)[C@H](CO)N2C(=O)Nc1ccc(F)cc1, the CPE inhibition is reported as -5.97% (inactive). For COc1ccc(NC(=O)N(C)C[C@@H]2Oc3c(NC(=O)Nc4cccc5ccccc45)cccc3C(=O)N([C@@H](C)CO)C[C@H]2C)cc1, the CPE inhibition was 23.2% (active). In the case of C[C@@H]1CCCCO[C@@H](CN(C)C(=O)NC2CCCCC2)[C@@H](C)CN([C@@H](C)CO)C(=O)c2cc(NC(=O)C3CCCCC3)ccc2O1, the CPE inhibition is reported as -1.85% (inactive). With CCCNC(=O)c1cc2c(c(-c3cccc(-c4ccc(C#N)cc4)c3)n1)[C@@H](CCO)N(C(=O)CC)C2 the CPE inhibition was 4.99% (inactive). For CCC(=O)Nc1ccc2c(c1)C(=O)N(C)C[C@H](OC)[C@H](C)CN(CCC(F)(F)F)[C@H](C)CO2, the CPE inhibition was -10.4% (inactive). With Cc1ccc(S(=O)(=O)N(C)C[C@@H]2OCCCC[C@@H](C)Oc3ccc(NS(=O)(=O)c4ccccc4)cc3C(=O)N([C@H](C)CO)C[C@@H]2C)cc1 the CPE inhibition was 0.648% (inactive). With COc1ccccc1Cc1c(-c2ccc(F)cc2)nc2ccc(C)cn12 the CPE inhibition was -9.92% (inactive). With Cc1noc(C)c1S(=O)(=O)N(C)C[C@@H]1OCCCC[C@H](C)Oc2ccc(NC(=O)Nc3ccc4c(c3)OCO4)cc2C(=O)N([C@H](C)CO)C[C@@H]1C the CPE inhibition was -3.84% (inactive). For COc1ccccc1CNC(=O)C[C@H]1CC[C@@H]2[C@H](COC[C@H](O)CN2Cc2ccccc2)O1, the CPE inhibition was -0.546% (inactive). In the case of C[C@@H]1CN([C@H](C)CO)C(=O)c2cccc(NS(=O)(=O)c3ccc(Cl)cc3)c2O[C@@H]1CN(C)C(=O)Nc1cccc2ccccc12, the CPE inhibition is reported as -5.49% (inactive). For COc1ccccc1CN1[C@@H]2CNC[C@H]1C2c1ccc(-c2cccc(C#N)c2)cc1 (stereo partly specified), the CPE inhibition was 9% (inactive) and 53.2% (active). In the case of COc1ccc(S(=O)(=O)Nc2cccc3c2O[C@@H](CN(C)C(=O)Nc2cccc4ccccc24)[C@H](C)CN([C@@H](C)CO)C3=O)cc1, the CPE inhibition is reported as -9.92% (inactive). For O=C(N[C@@H]1C=C[C@@H](CC(=O)N2CCOCC2)O[C@H]1CO)c1ccccn1, the CPE inhibition was -8.41% (inactive). In the case of O=C(Cc1ccccn1)N[C@H]1CC[C@@H](CC(=O)N2CCCCC2)O[C@@H]1CO, the CPE inhibition is reported as -2.26% (inactive). In the case of CO[C@@H]1CN(C)C(=O)c2cc(NC(=O)C3CC3)ccc2OC[C@H](C)N(C(=O)CN2CCOCC2)C[C@@H]1C, the CPE inhibition is reported as -10.9% (inactive) and -2.35% (inactive). For COc1ccc(-c2cn[nH]c2-c2ccc(OC)cc2)cc1, the CPE inhibition was 4.92% (inactive). With COc1ccc(CNC(=O)C2CC(c3ccc(C(F)(F)F)cc3)=NO2)cc1 (stereo unspecified) the CPE inhibition was 87.8% (active). With CC(C)NC(=O)N1[C@@H]2c3ccc(-c4ccc(F)cc4)c(=O)n3C[C@@H]2[C@@H](CO)[C@@H]1C(=O)N1CCOCC1 the CPE inhibition was 69.3% (active). With COc1ccc(Cn2cc(CN3CCS(=O)(=O)N(Cc4ccc(-c5cccc(Cl)c5)cc4)C(C)C3=O)nn2)cc1 (stereo unspecified) the CPE inhibition was 3.05% (inactive). In the case of COCC#Cc1cnc2c(c1)C(=O)N([C@@H](C)CO)C[C@@H](C)[C@H](CN(C)C(=O)C1CCOCC1)O2, the CPE inhibition is reported as 4.93% (inactive). With C[C@@H]1CN([C@H](C)CO)C(=O)c2cc(NS(=O)(=O)c3ccc(F)cc3)ccc2O[C@H]1CN(C)Cc1ccncc1 the CPE inhibition was -0.549% (inactive). For O=C(NCc1cc(F)cc(C(F)(F)F)c1)C1CCC(=O)N(C2CCCC2)C1 (stereo unspecified), the CPE inhibition was 0.846% (inactive). For Cc1ccccc1CN(C)C[C@H]1OCc2cn(nn2)CCCC(=O)N([C@@H](C)CO)C[C@H]1C, the CPE inhibition was -8.88% (inactive). With CC(=O)N1[C@H](CN(C)S(=O)(=O)c2ccccc2)[C@H](c2ccccc2)[C@@H]1CO the CPE inhibition was 15.4% (inactive). In the case of Cc1ccc(CCN2CC(C(=O)NCCc3ccccc3)CC2=O)cc1 (stereo unspecified), the CPE inhibition is reported as 34.2% (active). With C/C=C/c1ccc([C@@H]2[C@@H](CO)N(CC3CCCC3)C23CN(S(=O)(=O)CC)C3)cc1 the CPE inhibition was -5.75% (inactive). With CC(C)NC(=O)N(C)C[C@@H]1OCCCC[C@@H](C)Oc2ccc(NC(=O)c3ccccc3)cc2C(=O)N([C@@H](C)CO)C[C@H]1C the CPE inhibition was 3.29% (inactive). With CCCC(=O)N1CC2(C1)CN(C(=O)COC)[C@@H](CO)c1c2c2ccc(OC)cc2n1C the CPE inhibition was 10.6% (inactive). For CCN1C(=O)[C@H]2[C@@H](c3ccccc3)N[C@]3(CCCN(Cc4ccc(C)cc4)C3=O)[C@H]2C1=O, the CPE inhibition was -9.89% (inactive). For CC(=O)N1CC2(C1)[C@H](c1ccccc1)[C@@H](CO)N2C(=O)Cc1ccccc1, the CPE inhibition was 4.56% (inactive). In the case of C[C@H]1CN([C@@H](C)CO)C(=O)c2cc(NC(=O)C3CC3)ccc2O[C@@H]1CN(C)S(=O)(=O)c1cn(C)cn1, the CPE inhibition is reported as -4.92% (inactive). In the case of O=C(C[C@@H]1C=C[C@@H](NC(=O)Nc2cccc(F)c2)[C@H](CO)O1)NCC1CCCCC1, the CPE inhibition is reported as 8.16% (inactive). For COc1ccc(C2CC(c3cccs3)=NN2C(=O)CCC(=O)O)cc1OC (stereo unspecified), the CPE inhibition was 36.9% (active). For CN(Cc1ccccc1F)C[C@H]1[C@@H](c2ccccc2)[C@@H](CO)N1S(C)(=O)=O, the CPE inhibition was -1.35% (inactive). With CC(C)CC#Cc1ccc([C@H]2[C@@H](CO)N3C(=O)CN(C(=O)CN4CCOCC4)C[C@H]23)cc1 the CPE inhibition was -8.34% (inactive). For O=C(/C=C/c1ccc2c(c1)OCCO2)c1ccc(O)cc1, the CPE inhibition was -0.309% (inactive). In the case of C[C@@H]1CCCCO[C@@H](CN(C)C(=O)Cc2ccccc2)[C@H](C)CN([C@H](C)CO)C(=O)c2cc(NC(=O)Cc3ccccc3)ccc2O1, the CPE inhibition is reported as 13.3% (inactive). In the case of C[C@@H]1CCCCO[C@H](CN(C)CC2CCCCC2)[C@H](C)CN([C@H](C)CO)C(=O)c2cc(NS(=O)(=O)c3ccc(F)cc3)ccc2O1, the CPE inhibition is reported as -1.47% (inactive). With CO[C@H]1CN(C)C(=O)c2cc(NC(=O)c3cnccn3)ccc2OC[C@H](C)N(C(=O)C2CC2)C[C@H]1C the CPE inhibition was 7.36% (inactive). With O=C(NC[C@@H]1N[C@@H](CO)[C@H]1c1ccc(-c2cccnc2)cc1)c1cccc(F)c1 the CPE inhibition was 41.5% (active). For O=C(CN1CCOCC1)N[C@H]1CC[C@@H](CCNS(=O)(=O)c2ccccc2F)O[C@H]1CO, the CPE inhibition was 1.76% (inactive). In the case of CCC(=O)N(C)C[C@H]1Oc2cc(C#CCOC)ccc2S(=O)(=O)N([C@H](C)CO)C[C@H]1C, the CPE inhibition is reported as 77.3% (active). With C[C@@H]1CN([C@@H](C)CO)C(=O)c2cccc(NS(=O)(=O)c3cccs3)c2O[C@H]1CN(C)Cc1ccncc1 the CPE inhibition was -4.19% (inactive). With O=C(C[C@@H]1CC[C@H]2[C@@H](COC[C@H](O)CN2C(=O)Nc2ccc(Cl)cc2)O1)NCC1CC1 the CPE inhibition was 6.37% (inactive). For COc1cc2c(cc1OC)C(c1cccc([N+](=O)[O-])c1)=NCC2, the CPE inhibition was 3% (inactive). For C[C@H](CO)N1C[C@H](C)[C@H](CN(C)C(=O)Nc2ccc(C(F)(F)F)cc2)OCCCC[C@H](C)Oc2ccc(NC(=O)C3CCCCC3)cc2C1=O, the CPE inhibition was 21.9% (active). With CO[C@H]1CN(C)C(=O)c2cc(NS(=O)(=O)CC(F)(F)F)ccc2OC[C@@H](C)N(C(=O)c2ccc3c(c2)OCO3)C[C@@H]1C the CPE inhibition was 15.3% (inactive). For COc1ccccc1NC(=O)N[C@H]1C=C[C@H](CC(=O)N[C@@H](C)c2ccccc2)O[C@H]1CO, the CPE inhibition was 4.39% (inactive). For CO[C@@H]1CN(C)C(=O)c2ccc(NS(=O)(=O)c3cn(C)cn3)cc2OC[C@H](C)N(CCC(F)(F)F)C[C@@H]1C, the CPE inhibition was -5.08% (inactive). For O=C(NCc1ccccc1)C1=C[C@H](C2CC2)C[C@H](OCc2ccc(CO)cc2)O1, the CPE inhibition was -16.3% (inactive) and 0.479% (inactive). With CCC(=O)N(C)C[C@@H]1Oc2ncc(-c3ccccc3OC)cc2C(=O)N([C@@H](C)CO)C[C@@H]1C the CPE inhibition was -0.292% (inactive). In the case of C[C@H]1CN([C@@H](C)CO)C(=O)c2cc(/C=C/c3ccccc3)cnc2O[C@@H]1CN(C)C(=O)c1ccc(F)cc1, the CPE inhibition is reported as -7.53% (inactive). In the case of COc1ccccc1C(=O)NCCC(=O)NCC(c1ccco1)N1CCCCC1 (stereo unspecified), the CPE inhibition is reported as -2.74% (inactive). For O=C(Nc1ccccc1)N[C@@H]1CC[C@H](CCn2cc(C3(O)CCCC3)nn2)O[C@@H]1CO, the CPE inhibition was -11.6% (inactive). In the case of COc1ccc2c3c(n(C)c2c1)[C@H](CO)N(C(=O)CC1CC1)CC31CCN(Cc2nccs2)CC1, the CPE inhibition is reported as -5.74% (inactive). For Cc1noc(C)c1S(=O)(=O)N(C)C[C@@H]1OCCCC[C@H](C)Oc2ccc(NC(=O)Nc3ccc4c(c3)OCO4)cc2C(=O)N([C@H](C)CO)C[C@H]1C, the CPE inhibition was 27.1% (active). With Cc1ccc(C2Nc3ccccc3C(=O)N2CCN2CCNC2=O)cc1 (stereo unspecified) the CPE inhibition was -0.485% (inactive). With C[C@@H]1CCCCO[C@H](CN(C)Cc2ccc(Cl)c(Cl)c2)[C@H](C)CN([C@@H](C)CO)C(=O)c2cc(NC(=O)CCC(F)(F)F)ccc2O1 the CPE inhibition was 2.84% (inactive). With CC(C)(C)[C@H]1C=C(C(=O)NCc2ccccc2)O[C@@H](OCc2ccc(CO)cc2)C1 the CPE inhibition was 51.1% (active) and -3.51% (inactive). In the case of CO[C@@H]1CN(C)C(=O)c2cc(NC(=O)C3CCOCC3)ccc2OC[C@@H](C)NC[C@@H]1C, the CPE inhibition is reported as 23.2% (active). With Cc1noc(C)c1S(=O)(=O)N(C)C[C@@H]1OCCCC[C@H](C)Oc2ccc(NC(=O)CCC(F)(F)F)cc2C(=O)N([C@H](C)CO)C[C@H]1C the CPE inhibition was 18.7% (inactive). For C/C=C(\C)C(=O)N1CC2(CC(c3cccc(NC(=O)CCCCC)c3)=NO2)C[C@@H]1C(N)=O (stereo partly specified), the CPE inhibition was 85.8% (active). For CCN1[C@@H]2c3ccc(C4=CCCC4)c(=O)n3C[C@@H]2[C@@H](CO)[C@@H]1C(=O)NCc1ccccn1, the CPE inhibition was -1.73% (inactive). In the case of CCNc1ccc(C(=O)OCC(=O)N2c3ccccc3NC(=O)C2(C)C)cc1[N+](=O)[O-], the CPE inhibition is reported as -0.27% (inactive).
